Source: PubChem BioAssay (Tox21)
Results filed as inconclusive are left out. Activity calls are given as the source filed them. Calls come from the whole dose curve.

Assays:
[1] = target: Acetylcholinesterase (Homo sapiens) (UniProt P22303); experiment: Acetylcholinesterase (AChE) small molecule antagonists: colormetric cell-based qHTS assay (AID 1347395); note: nearly all actives have a fitted effect of over 30% in size
Summary of the method: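 Colorimetric read-out: DTNB detects thiocholine released when cellular AChE in SH-SY5Y cells hydrolyses acetylthiocholine. Cells attached overnight, received compound for 30 min at 37 C, then substrate mix for 90 min at 37 C.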

[2] = target: Acetylcholinesterase (Homo sapiens) (UniProt P22303); experiment: Acetylcholinesterase (AChE) small molecule antagonists: enzyme-based qHTS assay (AID 1347397); settings: Potency: AChE enzyme activity inhibition; outcome: AChE enzyme activity inhibition; note: nearly all actives have a fitted effect of over 55% in size
Summary of the method: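 Tox21 library chemicals are tested in qHTS format against recombinant human AChE. The enzyme, dispensed at 50 mU/mL, sits with compound for 30 min at room temperature. A DTNB–acetylthiocholine cocktail follows, and colour is read after 10 min.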

[3] = target: Acetylcholinesterase (Homo sapiens) (UniProt P22303); experiment: Acetylcholinesterase (AChE) small molecule antagonists: fluorescence cell-based qHTS assay (AID 1347398); settings: Potency: AChE activity; outcome: AChE activity; note: nearly all actives have a fitted effect of over 50% in size
Summary of the method: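 Cellular AChE inhibition: SH-SY5Y cells treated with test chemical for 30 min at 37 C, then acetylthiocholine hydrolysis followed over 40 min at room temperature via thiocholine-reactive Thiolite Green fluorescence (490/520 nm).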

[4] = target: Acetylcholinesterase (Homo sapiens) (UniProt P22303); experiment: Acetylcholinesterase (AChE) small molecule antagonists: enzyme-based qHTS assay with human liver microsomes (AID 1347399); settings: Potency: qHTS inhibition; outcome: qHTS inhibition; note: nearly all actives have a fitted effect of over 60% in size
Summary of the method: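 Recombinant human AChE (50 mU/mL in the enzyme mix) and human liver microsomes (0.25 mg/mL final) were preincubated with compound and NADPH (0.25 mg/mL final) for 30 min at 37 C. Acetylthiocholine/DTNB was then added; thiocholine was read colorimetrically after 10 min at room temperature.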
% is set by controls: 0 for no effect and ±100 for the full control effect.

Chain of Acetylcholinesterase (Homo sapiens) (P22303 whole entry, looked up): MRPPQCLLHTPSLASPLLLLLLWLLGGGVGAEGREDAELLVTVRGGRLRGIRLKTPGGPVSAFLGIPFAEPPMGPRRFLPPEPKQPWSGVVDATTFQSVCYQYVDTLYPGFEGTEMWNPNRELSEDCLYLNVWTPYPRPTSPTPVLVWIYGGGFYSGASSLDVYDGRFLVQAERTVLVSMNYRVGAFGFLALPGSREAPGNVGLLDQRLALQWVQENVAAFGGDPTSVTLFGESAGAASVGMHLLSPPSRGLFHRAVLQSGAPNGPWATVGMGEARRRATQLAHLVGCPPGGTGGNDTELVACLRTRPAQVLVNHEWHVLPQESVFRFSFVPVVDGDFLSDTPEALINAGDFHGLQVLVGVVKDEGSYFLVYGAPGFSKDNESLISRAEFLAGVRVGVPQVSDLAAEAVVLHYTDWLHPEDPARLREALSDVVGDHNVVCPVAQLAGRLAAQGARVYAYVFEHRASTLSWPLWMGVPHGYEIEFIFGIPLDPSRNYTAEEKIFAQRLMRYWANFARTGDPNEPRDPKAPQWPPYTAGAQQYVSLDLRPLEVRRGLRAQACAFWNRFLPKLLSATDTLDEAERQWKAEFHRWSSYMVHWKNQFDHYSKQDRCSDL

Cc1c(Cn2ccnc2)c2ccccc2n1CCC(=O)O
inactive: Potency [1] | Potency [2] | Potency [3] | Potency [4]

C[N+](C)(C)CCOC(=O)CCC(=O)OCC[N+](C)(C)C
inactive: Potency [1] | Potency [2] | Potency [3] | Potency [4]

OCCOCC#CCOCCO
inactive: Potency [1] | Potency [2] | Potency [3] | Potency [4]

C1=C\CC/C=C\CC/1
inactive: Potency [1] | Potency [2] | Potency [3] | Potency [4]

O=C(O)C(=O)Nc1cccc(-c2nn[nH]n2)c1
inactive: Potency [1] | Potency [2] | Potency [3] | Potency [4]

CCOC(=O)c1ccc(N)cc1
inactive: Potency [1] | Potency [2] | Potency [3] | Potency [4]

C=CC(C)(CCC=C(C)C)OC(C)=O (stereo unspecified)
inactive: Potency [1] | Potency [2] | Potency [3] | Potency [4]

O=C(c1ccc(O)cc1)c1ccc(Cl)cc1
inactive: Potency [1] | Potency [2] | Potency [3] | Potency [4]

CCCCC(CC)COC(=O)CC#N (stereo unspecified)
inactive: Potency [1] | Potency [2] | Potency [3] | Potency [4]

O=C1OC(=O)C2CC=CCC12 (stereo unspecified)
inactive: Potency [1] | Potency [2] | Potency [3] | Potency [4]

CCCCCCCCCCCCCCCC(=O)OCC
inactive: Potency [1] | Potency [2] | Potency [3] | Potency [4]

O=C1NCN(c2ccccc2)C12CCN(CCCC(c1ccc(F)cc1)c1ccc(F)cc1)CC2
inactive: Potency [1] | Potency [2] | Potency [3] | Potency [4]

CC[C@H]1OC(=O)[C@H](C)[C@@H](O[C@H]2C[C@@](C)(OC)[C@@H](O)[C@H](C)O2)[C@H](C)[C@@H](O[C@@H]2O[C@H](C)C[C@H](N(C)C)[C@H]2O)[C@](C)(O)C[C@@H](C)/C(=N\OCOCCOC)[C@H](C)[C@@H](O)[C@]1(C)O
inactive: Potency [1] | Potency [2] | Potency [3] | Potency [4]

O=C(O)c1cc2ccccc2cc1O
inactive: Potency [1] | Potency [2] | Potency [3] | Potency [4]

CCCCCCCCCCCCCCC(=O)O
inactive: Potency [1] | Potency [2] | Potency [3] | Potency [4]

C/C=C(\C)C(=O)OCCC(C)CCC=C(C)C (stereo unspecified)
inactive: Potency [1] | Potency [2] | Potency [3] | Potency [4]

O=C(NC(Cc1cc(=O)[nH]c2ccccc12)C(=O)O)c1ccc(Cl)cc1 (stereo unspecified)
inactive: Potency [1] | Potency [2] | Potency [3] | Potency [4]

NC1CCCCC1
inactive: Potency [1] | Potency [2] | Potency [3] | Potency [4]

Cc1cccc2c1cc1ccc3cccc4ccc2c1c34
inactive: Potency [1] | Potency [2] | Potency [3] | Potency [4]

O=C1OCc2ccccc21
inactive: Potency [1] | Potency [2] | Potency [3] | Potency [4]

CCO[Si](CCCN)(OCC)OCC
inactive: Potency [1] | Potency [2] | Potency [3] | Potency [4]

CC(C)(O)CCc1ccccc1
inactive: Potency [1] | Potency [2] | Potency [3] | Potency [4]

O=C1c2ccccc2C(=O)c2cc(O)ccc21
inactive: Potency [1] | Potency [2] | Potency [3] | Potency [4]

CC1=CC(C)C(C=O)C(C)C1 (stereo unspecified)
inactive: Potency [1] | Potency [2] | Potency [3] | Potency [4]

Brc1nc2ccccc2s1
inactive: Potency [1] | Potency [2] | Potency [3] | Potency [4]

c1ccc2c(c1)c1cccc3ccc4cccc2c4c31
inactive: Potency [1] | Potency [2] | Potency [3] | Potency [4]

O=C(O)C(S)C(S)C(=O)O (stereo unspecified)
inactive: Potency [1] | Potency [2] | Potency [3] | Potency [4]

O=c1[nH]cnc2nc[nH]c12
inactive: Potency [1] | Potency [2] | Potency [3] | Potency [4]

CC(C)CCCCCOC(=O)CCS
inactive: Potency [1] | Potency [2] | Potency [3] | Potency [4]

Nc1ccc(N)c2c1C(=O)c1ccccc1C2=O
inactive: Potency [1] | Potency [2] | Potency [3] | Potency [4]

CC(=O)N1CCN(c2ccc(O)cc2)CC1
inactive: Potency [1] | Potency [2] | Potency [3] | Potency [4]

COC(=O)OC
inactive: Potency [1] | Potency [2] | Potency [3] | Potency [4]

CC1=C(C(=O)OC(C)C)C(c2cccc([N+](=O)[O-])c2)C(C(=O)OC2CN(C(c3ccccc3)c3ccccc3)C2)=C(N)N1 (stereo unspecified)
inactive: Potency [1] | Potency [2] | Potency [3] | Potency [4]

O=C(OCC(O)CO)c1ccccc1Nc1ccnc2c(C(F)(F)F)cccc12 (stereo unspecified)
inactive: Potency [1] | Potency [2] | Potency [3] | Potency [4]

O=C(N/N=C/c1ccc([N+](=O)[O-])o1)c1ccc(O)cc1
inactive: Potency [1] | Potency [2] | Potency [3] | Potency [4]

O=[N+]([O-])c1cccc(S(=O)(=O)O)c1
inactive: Potency [1] | Potency [2] | Potency [3] | Potency [4]

CC(C)CC(C)CC(O)CC(C)C (stereo unspecified)
inactive: Potency [1] | Potency [2] | Potency [3] | Potency [4]

NC(=O)CC[C@@H]1NC(=O)[C@H](Cc2ccccc2)NC(=O)[C@H](Cc2ccc(O)cc2)NC(=O)CCSSC[C@@H](C(=O)N2CCC[C@H]2C(=O)N[C@@H](CCCN=C(N)N)C(=O)NCC(N)=O)NC(=O)[C@H](CC(N)=O)NC1=O
inactive: Potency [1] | Potency [2] | Potency [3] | Potency [4]

CCCCCCCCCCCCCCCC(=O)OC[C@H](O)[C@H]1OC(=O)C(O)=C1O
inactive: Potency [1] | Potency [2] | Potency [3] | Potency [4]

O=C(Oc1ccccc1)c1ccc(O)cc1
inactive: Potency [1] | Potency [2] | Potency [3] | Potency [4]

CCCCCCCCNC
inactive: Potency [1] | Potency [2] | Potency [3] | Potency [4]

CCCCC(CC)COC(=O)CCCCC(=O)OCc1ccccc1 (stereo unspecified)
inactive: Potency [1] | Potency [2] | Potency [3] | Potency [4]

CC(=O)OCC(=O)[C@@]1(O)CC[C@H]2[C@@H]3CCC4=CC(=O)C=C[C@]4(C)[C@H]3[C@@H](O)C[C@@]21C
inactive: Potency [1] | Potency [2] | Potency [3] | Potency [4]

COC(=O)CCCCC(=O)O
inactive: Potency [1] | Potency [2] | Potency [3] | Potency [4]

O=C(O)c1ccccc1C(=O)OCc1ccccc1
inactive: Potency [1] | Potency [2] | Potency [3] | Potency [4]

O=[N+]([O-])c1cc(C2CCCCC2)c(O)c([N+](=O)[O-])c1
inactive: Potency [1] | Potency [2] | Potency [3] | Potency [4]

COc1ccc2nc(S(=O)Cc3ncc(C)c(OC)c3C)[nH]c2c1 (stereo unspecified)
inactive: Potency [1] | Potency [2] | Potency [3] | Potency [4]

O=c1[nH][nH]c2ccccc12
inactive: Potency [1] | Potency [2] | Potency [3] | Potency [4]

NC(=S)NNC(N)=S
inactive: Potency [1] | Potency [2] | Potency [3] | Potency [4]

CC(=O)OC/C=C/c1ccccc1
inactive: Potency [1] | Potency [2] | Potency [3] | Potency [4]

O=C(O)CC(=O)O
inactive: Potency [1] | Potency [2] | Potency [3] | Potency [4]

CCC(C(=O)OCCN1CCOC(c2ccccc2)C1C)c1ccccc1 (stereo unspecified)
inactive: Potency [1] | Potency [2] | Potency [3] | Potency [4]

O=c1oc(=O)c2cc3c(=O)oc(=O)c3cc12
inactive: Potency [1] | Potency [2] | Potency [3] | Potency [4]

Nc1ncnc(Nc2ccccc2)n1
inactive: Potency [1] | Potency [2] | Potency [3] | Potency [4]

O=P(O)(OCc1ccccc1)OCc1ccccc1
inactive: Potency [1] | Potency [2] | Potency [3] | Potency [4]

Nc1cc([N+](=O)[O-])ccc1C(=O)O
inactive: Potency [1] | Potency [2] | Potency [3] | Potency [4]

O=C(O)Cc1cccc(-c2cc(CCCCCCc3ccc(O[C@H]4O[C@H](CO)[C@@H](O)[C@H](O)[C@@H]4O)c(-c4cccc(CC(=O)O)c4)c3)ccc2O[C@H]2O[C@H](CO)[C@@H](O)[C@H](O)[C@@H]2O)c1
inactive: activity, negative = inhibition [1] 1.5% [at 0.435 µM] | activity change, negative = inhibition [2] 1.01% [at 0.435 µM] | activity change, negative = inhibition [3] 5.75% [at 0.439 µM] | activity change, negative = inhibition [4] -1.17% [at 0.435 µM]

COc1ccc(NC(=O)CC(C)=O)cc1
inactive: Potency [1] | Potency [2] | Potency [3] | Potency [4]

CCC(C(=O)OCCN(CC)CC)c1ccccc1 (stereo unspecified)
inactive: Potency [1] | Potency [2] | Potency [3] | Potency [4]

O=C1OC2(c3ccccc31)c1ccc(O)c(Br)c1Oc1c2ccc(O)c1Br
inactive: Potency [1] | Potency [2] | Potency [3] | Potency [4]

CCCC1CCC(=O)O1 (stereo unspecified)
inactive: Potency [1] | Potency [2] | Potency [3] | Potency [4]

COc1cc([C@H]2Oc3cc([C@H]4Oc5cc(O)cc(O)c5C(=O)[C@@H]4O)ccc3O[C@@H]2CO)ccc1O
inactive: Potency [1] | Potency [2] | Potency [3] | Potency [4]

CCCCCCCCCCCCCOS(=O)(=O)O
inactive: Potency [1] | Potency [2] | Potency [3] | Potency [4]

Nc1cccc(S(=O)(=O)c2cccc(N)c2)c1
inactive: Potency [1] | Potency [2] | Potency [3] | Potency [4]

CCCCCC[C@@H](CCC)C(=O)O
inactive: Potency [1] | Potency [2] | Potency [3] | Potency [4]

CCCCCCC(CCCCCCCCCCC(=O)OCC(COC(C)=O)OC(C)=O)OC(C)=O (stereo unspecified)
inactive: Potency [1] | Potency [2] | Potency [3] | Potency [4]

CC/C(C)=N\O[Si](C)(O/N=C(\C)CC)O/N=C(\C)CC
inactive: Potency [1] | Potency [2] | Potency [3] | Potency [4]

CC(C)(C)c1cccc(C(C)(C)C)c1O
inactive: Potency [1] | Potency [2] | Potency [3] | Potency [4]

O=C1c2ccccc2C(=O)C1c1ccccc1
inactive: Potency [1] | Potency [2] | Potency [3] | Potency [4]

Cc1ccc2c(c1)C(=O)c1ccccc1C2=O
inactive: Potency [1] | Potency [2] | Potency [3] | Potency [4]

CC(=O)CC/C=C(\C)CC/C=C(\C)CC/C=C(\C)CCC=C(C)C
inactive: Potency [1] | Potency [2] | Potency [3] | Potency [4]

CC(=O)Nc1c(I)cc(I)c(C(=O)O)c1I
inactive: Potency [1] | Potency [2] | Potency [3] | Potency [4]

CCOC(=O)CC(=O)c1ccccc1
inactive: Potency [1] | Potency [2] | Potency [3] | Potency [4]

O=C1CC2CC1C1CCCC21 (stereo unspecified)
inactive: Potency [1] | Potency [2] | Potency [3] | Potency [4]
